Out of some 5,500 compounds screened, about 2,000 (36%) were called active. Inconclusive results (about 18%) are left out. No stated cut-off is given here; in the data, active means normalized growth mostly below about 0.91 (no sharp cut-off); inconclusive means no clear call, values can overlap the other calls; inactive means mostly above about 0.92. The list shows a part of the results.
Assay: chemical genetic growth profiling, strain panel (AID 1159580);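 further: tested at 20 µM; growth read once vehicle control cultures reached saturation at 30 °C; 1 = growth at the plate median or of vehicle wells; lower values mean less growth of the strain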
Settings: growth OD

Measured: normalized growth

NC(=O)c1ccccc1O
inactive: S. cerevisiae deletion strains, locus YJR066W, strain TOR1, hits give low values 0.999 | S. cerevisiae deletion strains, locus YKL009W, strain mrt4, hits give low values 1.01 | S. cerevisiae deletion strains, locus YKL068W, hits give low values 0.995 | S. cerevisiae deletion strains, locus YKL085W, strain MDH1 (second series), hits give low values 1 | S. cerevisiae deletion strains, locus YKL085W, strain MDH1, hits give low values 1 | S. cerevisiae deletion strains, locus YKL160W, strain elf1, hits give low values 0.985 | S. cerevisiae deletion strains, locus YKL190W, strain CNB1, hits give low values 0.998 | S. cerevisiae deletion strains, locus YKR001C, strain vps1, hits give low values 1 | S. cerevisiae deletion strains, locus YKR026C, strain gcn3, hits give low values 0.971 | S. cerevisiae deletion strains, locus YKR091W, strain srl3, hits give low values 0.971 | S. cerevisiae deletion strains, locus YLL001W, strain dnm1, hits give low values 0.909 | S. cerevisiae deletion strains, locus YLL026W, hits give low values 0.993 | S. cerevisiae deletion strains, locus YLL041C, strain sdh2, hits give low values 0.969 | S. cerevisiae deletion strains, locus YLR027C, strain aat2, hits give low values 0.981 | S. cerevisiae deletion strains, locus YLR039C, strain RIC1, hits give low values 1 | S. cerevisiae deletion strains, locus YLR058C, strain SHM2, hits give low values 1.01 | S. cerevisiae deletion strains, locus YLR102C, strain apc9, hits give low values 1.01 | S. cerevisiae deletion strains, locus YLR113W, strain HOG1, hits give low values 0.999 | S. cerevisiae deletion strains, locus YLR221C, strain rsa3, hits give low values 1.03 | S. cerevisiae deletion strains, locus YLR258W, strain gsy2, hits give low values 0.988 | S. cerevisiae deletion strains, locus YLR262C, strain YPT6 (second series), hits give low values 0.947 | S. cerevisiae deletion strains, locus YLR262C, strain YPT6, hits give low values 0.986 | S. cerevisiae deletion strains, locus YLR268W, strain sec22, hits give low values 1.04 | S. cerevisiae deletion strains, locus YLR320W, strain mms22, hits give low values 0.996 | S. cerevisiae deletion strains, locus YLR330W, strain CHS5, hits give low values 1.01 | S. cerevisiae deletion strains, locus YLR342W, strain FKS1 (second series), hits give low values 1.02 | S. cerevisiae deletion strains, locus YLR342W, strain FKS1, hits give low values 0.978 | S. cerevisiae deletion strains, locus YLR357W, strain rsc2, hits give low values 0.952 | S. cerevisiae deletion strains, locus YLR370C, strain arc18, hits give low values 0.964 | S. cerevisiae deletion strains, locus YLR371W, strain rom2, hits give low values 1.01 | S. cerevisiae deletion strains, locus YLR384C, strain iki3, hits give low values 0.963 | S. cerevisiae deletion strains, locus YLR418C, strain cdc73, hits give low values 1.02 | S. cerevisiae deletion strains, locus YML016C, strain PPZ1, hits give low values 1 | S. cerevisiae deletion strains, locus YML032C, strain rad52, hits give low values 1.01 | S. cerevisiae deletion strains, locus YML120C, strain ndi1, hits give low values 0.954 | S. cerevisiae deletion strains, locus YML124C, strain tub3, hits give low values 1.01 | S. cerevisiae deletion strains, locus YMR058W, strain fet3, hits give low values 0.987 | S. cerevisiae deletion strains, locus YMR078C, strain ctf18, hits give low values 1 | S. cerevisiae deletion strains, locus YMR125W, strain sto1, hits give low values 0.962 | S. cerevisiae deletion strains, locus YMR129W, hits give low values 0.974 | S. cerevisiae deletion strains, locus YMR205C, strain PFK2, hits give low values 0.978 | S. cerevisiae deletion strains, locus YMR223W, strain ubp8, hits give low values 0.988 | S. cerevisiae deletion strains, locus YMR231W, strain pep5, hits give low values 0.965 | S. cerevisiae deletion strains, locus YMR307W, strain GAS1, hits give low values 1.03 | S. cerevisiae deletion strains, locus YNL067W, strain RPL9B, hits give low values 0.99 | S. cerevisiae deletion strains, locus YNL071W, strain lat1, hits give low values 0.974 | S. cerevisiae deletion strains, locus YNL183C, strain NPR1, hits give low values 0.985 | S. cerevisiae deletion strains, locus YNL209W, strain ssb2, hits give low values 0.98 | S. cerevisiae deletion strains, locus YNL233W, strain BNI4, hits give low values 1 | S. cerevisiae deletion strains, locus YNL248C, strain rpa49, hits give low values 0.982 | S. cerevisiae deletion strains, locus YNL250W, strain rad50, hits give low values 1 | S. cerevisiae deletion strains, locus YNL271C, strain bni1, hits give low values 1.02 | S. cerevisiae deletion strains, locus YNL298W, strain CLA4, hits give low values 1.02 | S. cerevisiae deletion strains, locus YNL307C, strain MCK1, hits give low values 1.02 | S. cerevisiae deletion strains, locus YNL322C, strain KRE1 (second series), hits give low values 0.954 | S. cerevisiae deletion strains, locus YNL322C, strain KRE1, hits give low values 0.998 | S. cerevisiae deletion strains, locus YNR049C, strain mso1, hits give low values 0.974 | S. cerevisiae deletion strains, locus YNR052C, strain pop2, hits give low values 1.01 | S. cerevisiae deletion strains, locus YOL006C, strain TOP1, hits give low values 0.998 | S. cerevisiae deletion strains, locus YOL012C, strain htz1 1.16 | S. cerevisiae deletion strains, locus YOL147C, strain pex11, hits give low values 1.01 | S. cerevisiae deletion strains, locus YOR001W, strain rrp6, hits give low values 0.957 | S. cerevisiae deletion strains, locus YOR061W, strain CKA2, hits give low values 1 | S. cerevisiae deletion strains, locus YOR069W, strain VPS5, hits give low values 1 | S. cerevisiae deletion strains, locus YOR070C, strain gyp1, hits give low values 1 | S. cerevisiae deletion strains, locus YOR080W, strain dia2, hits give low values 0.981 | S. cerevisiae deletion strains, locus YOR083W, strain WHI5, hits give low values 0.957 | S. cerevisiae deletion strains, locus YOR106W, strain vam3, hits give low values 0.94 | S. cerevisiae deletion strains, locus YOR136W, strain idh2, hits give low values 0.989 | S. cerevisiae deletion strains, locus YOR144C, strain elg1, hits give low values 1 | S. cerevisiae deletion strains, locus YOR184W, strain ser1, hits give low values 0.895 | S. cerevisiae deletion strains, locus YOR231W, strain MKK1, hits give low values 1.03 | S. cerevisiae deletion strains, locus YOR265W, strain rbl2, hits give low values 0.98 | S. cerevisiae deletion strains, locus YOR270C, strain vph1, hits give low values 0.963 | S. cerevisiae deletion strains, locus YOR290C, strain snf2, hits give low values 0.999 | S. cerevisiae deletion strains, locus YOR316C, strain cot1, hits give low values 1 | S. cerevisiae deletion strains, locus YPL051W, strain arl3, hits give low values 1.01 | S. cerevisiae deletion strains, locus YPL078C, strain atp4, hits give low values 0.94 | S. cerevisiae deletion strains, locus YPL106C, strain sse1, hits give low values 0.936 | S. cerevisiae deletion strains, locus YPL240C, strain hsp82, hits give low values 0.977 | S. cerevisiae deletion strains, locus YPL241C, strain CIN2, hits give low values 1.01 | S. cerevisiae deletion strains, locus YPL256C, strain CLN2, hits give low values 1.05 | S. cerevisiae deletion strains, locus YPR119W, strain clb2, hits give low values 0.999 | S. cerevisiae deletion strains, locus YPR141C, strain kar3, hits give low values 1.01 | S. cerevisiae deletion strains, locus YPR163C, strain tif3, hits give low values 1.01 | S. cerevisiae deletion strains, locus YPR167C, strain met16, hits give low values 1.01 | S. cerevisiae deletion strains, strain wtn01, hits give low values 1.03 | S. cerevisiae strains, strain wild type, hits give low values 1.01
